# Measured values taken from paper PMC7862700, “An all-to-all approach to the identification of sequence-specific readers for epigenetic DNA modifications on cytosine”.
# Tests used:
# Assay in all cases: DAPPL (digital affinity profiling via proximity ligation, sequencing); 10 mM Tris-HCl pH 7.5, 50 mM NaCl, 1 mM DTT, 4% glycerol, room temperature, 30 min; GST-TFs on glutathione beads, 16-mer random dsDNA library, 0.1% formaldehyde crosslink after washing; high values mean tight binding
# Details in all cases: protein: recombinant; tags: N-terminal GST; dsDNA, one strand shown
# [1] = target: T1, ELK1 (Homo sapiens, UniProt P19419 1-428)
# T1 sequence: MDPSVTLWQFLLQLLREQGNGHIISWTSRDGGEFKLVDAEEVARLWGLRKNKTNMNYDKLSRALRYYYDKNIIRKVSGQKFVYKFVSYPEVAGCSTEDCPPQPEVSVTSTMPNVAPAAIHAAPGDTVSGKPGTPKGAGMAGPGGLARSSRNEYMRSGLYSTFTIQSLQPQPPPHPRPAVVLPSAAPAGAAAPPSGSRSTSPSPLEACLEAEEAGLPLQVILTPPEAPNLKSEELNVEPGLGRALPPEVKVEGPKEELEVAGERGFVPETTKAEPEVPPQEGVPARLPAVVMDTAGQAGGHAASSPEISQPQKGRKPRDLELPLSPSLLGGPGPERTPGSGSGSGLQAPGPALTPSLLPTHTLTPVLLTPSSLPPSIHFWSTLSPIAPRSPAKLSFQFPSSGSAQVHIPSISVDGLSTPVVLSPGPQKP
# In short: (§1)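 Binding signal is defined as a hexamer's read frequency for one factor over its frequency for the tag-only sample. To obtain reads, GST-fused human transcription factors were expressed in yeast, captured on glutathione beads, barcoded with DNA and pooled with that sample. Pools met 200 nmole of a 16-mer random double-stranded DNA library in Tris/NaCl/DTT/glycerol buffer for 30 min at room temperature before washing, 0.1% formaldehyde crosslinking, proximity ligation (BsaI/T4 ligase, 1 h, 37 °C), PCR and Illumina NextSeq500 sequencing.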
# [2] = target: T2, GABPA (Homo sapiens, UniProt Q06546 1-454)
# T2 sequence: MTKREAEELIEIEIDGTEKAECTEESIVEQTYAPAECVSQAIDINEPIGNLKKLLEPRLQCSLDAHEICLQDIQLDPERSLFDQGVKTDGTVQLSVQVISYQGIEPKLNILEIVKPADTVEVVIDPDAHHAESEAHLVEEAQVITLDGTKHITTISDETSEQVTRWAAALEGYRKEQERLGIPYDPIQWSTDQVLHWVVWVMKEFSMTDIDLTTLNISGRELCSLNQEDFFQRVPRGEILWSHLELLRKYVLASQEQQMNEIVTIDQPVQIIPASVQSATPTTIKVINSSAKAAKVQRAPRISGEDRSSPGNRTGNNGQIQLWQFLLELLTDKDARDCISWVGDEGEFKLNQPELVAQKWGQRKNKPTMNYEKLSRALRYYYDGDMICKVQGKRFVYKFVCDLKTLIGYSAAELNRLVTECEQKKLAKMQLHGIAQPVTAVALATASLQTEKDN
# In short: as §1
# [3] = target: T3, ERG (Homo sapiens, UniProt P11308 1-479)
# T3 sequence: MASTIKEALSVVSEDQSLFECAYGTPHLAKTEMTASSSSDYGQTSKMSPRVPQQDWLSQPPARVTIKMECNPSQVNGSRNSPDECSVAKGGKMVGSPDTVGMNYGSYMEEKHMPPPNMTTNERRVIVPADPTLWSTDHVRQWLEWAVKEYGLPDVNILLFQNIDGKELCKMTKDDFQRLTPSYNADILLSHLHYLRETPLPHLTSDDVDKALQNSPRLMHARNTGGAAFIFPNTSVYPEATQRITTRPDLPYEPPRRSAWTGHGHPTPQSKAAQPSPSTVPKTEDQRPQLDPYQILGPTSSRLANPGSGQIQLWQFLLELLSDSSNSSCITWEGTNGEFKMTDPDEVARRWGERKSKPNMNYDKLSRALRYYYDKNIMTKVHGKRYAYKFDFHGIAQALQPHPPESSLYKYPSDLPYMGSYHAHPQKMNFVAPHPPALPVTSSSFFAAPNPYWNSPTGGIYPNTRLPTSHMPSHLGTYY
# In short: as §1
# [4] = target: ELF1 (Homo sapiens, UniProt P32519 1-619)
# In short: as §1
# [5] = target: T4, EHF (Homo sapiens, UniProt Q9NZC4 1-300)
# T4 sequence: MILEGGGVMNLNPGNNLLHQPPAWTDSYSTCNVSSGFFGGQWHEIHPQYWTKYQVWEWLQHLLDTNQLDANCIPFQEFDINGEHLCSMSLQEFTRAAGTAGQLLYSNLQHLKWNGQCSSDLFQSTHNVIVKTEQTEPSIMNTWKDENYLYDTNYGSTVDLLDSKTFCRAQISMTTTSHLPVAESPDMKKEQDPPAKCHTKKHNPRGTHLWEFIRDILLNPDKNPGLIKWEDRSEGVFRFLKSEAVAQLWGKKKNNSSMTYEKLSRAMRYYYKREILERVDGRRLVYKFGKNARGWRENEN
# In short: as §1
# [6] = target: SPIB (Homo sapiens, UniProt Q01892 1-262)
# In short: as §1
# [7] = target: T5, ELK3 (Homo sapiens, UniProt P41970 1-407)
# T5 sequence: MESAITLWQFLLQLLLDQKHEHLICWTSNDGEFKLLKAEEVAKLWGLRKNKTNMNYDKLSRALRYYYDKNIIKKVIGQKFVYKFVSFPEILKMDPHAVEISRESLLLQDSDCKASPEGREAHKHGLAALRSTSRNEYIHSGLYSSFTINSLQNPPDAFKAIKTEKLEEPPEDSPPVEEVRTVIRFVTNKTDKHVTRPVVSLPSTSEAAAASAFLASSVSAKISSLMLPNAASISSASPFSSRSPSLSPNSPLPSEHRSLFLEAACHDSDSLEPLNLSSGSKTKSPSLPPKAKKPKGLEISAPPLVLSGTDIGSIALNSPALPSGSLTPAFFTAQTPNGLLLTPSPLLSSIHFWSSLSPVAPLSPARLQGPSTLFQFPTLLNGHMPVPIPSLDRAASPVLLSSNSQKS
# In short: as §1
# [8] = target: T6, SPIC (Homo sapiens, UniProt Q8N5J4 1-248)
# T6 sequence: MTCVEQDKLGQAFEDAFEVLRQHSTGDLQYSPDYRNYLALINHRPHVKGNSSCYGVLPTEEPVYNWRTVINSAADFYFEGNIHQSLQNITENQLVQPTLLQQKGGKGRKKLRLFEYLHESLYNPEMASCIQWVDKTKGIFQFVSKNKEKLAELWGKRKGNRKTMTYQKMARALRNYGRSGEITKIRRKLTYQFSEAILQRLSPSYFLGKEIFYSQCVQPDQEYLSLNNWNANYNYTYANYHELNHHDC
# In short: as §1
# [9] = target: ELF4 (Homo sapiens, UniProt Q99607 1-663)
# In short: as §1
# Chain of SPIB (Q01892 whole entry): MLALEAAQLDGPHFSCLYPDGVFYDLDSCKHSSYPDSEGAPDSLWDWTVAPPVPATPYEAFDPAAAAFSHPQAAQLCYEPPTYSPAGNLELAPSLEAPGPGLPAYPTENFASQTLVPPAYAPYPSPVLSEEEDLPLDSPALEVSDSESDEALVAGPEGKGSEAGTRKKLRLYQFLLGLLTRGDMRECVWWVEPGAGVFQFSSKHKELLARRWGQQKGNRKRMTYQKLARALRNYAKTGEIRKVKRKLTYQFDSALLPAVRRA
# Chain of ELF1 (P32519 whole entry): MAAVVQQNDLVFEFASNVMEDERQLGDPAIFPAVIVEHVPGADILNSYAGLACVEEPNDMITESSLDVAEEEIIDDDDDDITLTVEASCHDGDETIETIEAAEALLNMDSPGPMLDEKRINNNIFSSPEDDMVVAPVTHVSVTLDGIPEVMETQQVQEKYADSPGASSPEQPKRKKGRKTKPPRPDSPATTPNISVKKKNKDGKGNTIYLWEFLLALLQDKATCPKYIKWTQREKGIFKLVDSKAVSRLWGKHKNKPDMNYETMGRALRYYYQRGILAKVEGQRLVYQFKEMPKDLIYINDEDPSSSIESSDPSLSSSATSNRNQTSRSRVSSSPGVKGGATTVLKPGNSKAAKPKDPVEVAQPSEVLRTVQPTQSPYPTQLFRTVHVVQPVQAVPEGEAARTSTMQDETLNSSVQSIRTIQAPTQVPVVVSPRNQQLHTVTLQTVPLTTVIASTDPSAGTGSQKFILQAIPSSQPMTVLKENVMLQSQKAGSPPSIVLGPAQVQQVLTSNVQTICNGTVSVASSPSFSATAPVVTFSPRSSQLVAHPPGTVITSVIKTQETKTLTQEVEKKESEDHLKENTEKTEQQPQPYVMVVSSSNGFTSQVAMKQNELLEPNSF
# Chain of ELF4 (Q99607 whole entry): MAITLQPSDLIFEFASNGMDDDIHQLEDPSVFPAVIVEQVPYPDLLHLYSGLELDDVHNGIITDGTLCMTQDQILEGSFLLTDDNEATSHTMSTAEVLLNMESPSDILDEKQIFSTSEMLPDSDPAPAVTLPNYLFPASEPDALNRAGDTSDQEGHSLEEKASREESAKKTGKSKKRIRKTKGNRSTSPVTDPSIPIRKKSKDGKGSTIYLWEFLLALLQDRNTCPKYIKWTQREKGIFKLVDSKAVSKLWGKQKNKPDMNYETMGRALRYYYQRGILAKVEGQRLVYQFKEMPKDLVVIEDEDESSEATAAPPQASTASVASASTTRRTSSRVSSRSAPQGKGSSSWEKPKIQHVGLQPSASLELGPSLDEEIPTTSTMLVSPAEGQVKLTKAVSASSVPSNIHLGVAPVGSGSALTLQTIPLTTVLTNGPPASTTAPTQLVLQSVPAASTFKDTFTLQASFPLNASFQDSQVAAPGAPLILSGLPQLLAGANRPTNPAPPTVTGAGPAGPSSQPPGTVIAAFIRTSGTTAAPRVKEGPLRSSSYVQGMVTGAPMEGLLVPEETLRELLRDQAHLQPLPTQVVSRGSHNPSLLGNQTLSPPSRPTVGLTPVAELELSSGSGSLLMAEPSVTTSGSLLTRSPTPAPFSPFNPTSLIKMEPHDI
sequence,measurement,setting,value
TGATTA,binding signal,[1],"1.17 fold enrichment (6-mer frequency, TF over GST control)"
same,binding signal,[2],"1.1 fold enrichment (6-mer frequency, TF over GST control)"
same,binding signal,[3],"1.02 fold enrichment (6-mer frequency, TF over GST control)"
same,binding signal,[4],"1.09 fold enrichment (6-mer frequency, TF over GST control)"
same,binding signal,[5],"1.11 fold enrichment (6-mer frequency, TF over GST control)"
same,binding signal,[6],"1.07 fold enrichment (6-mer frequency, TF over GST control)"
same,binding signal,[7],"1.07 fold enrichment (6-mer frequency, TF over GST control)"
same,binding signal,[8],"1.17 fold enrichment (6-mer frequency, TF over GST control)"
same,binding signal,[9],"1.07 fold enrichment (6-mer frequency, TF over GST control)"
